Our source for the inhibition values is PubChem BioAssay AID588850 (Sanford-Burnham Center for Chemical Genomics, 2011).

Molecules are shown by their SMILES. About 3,100 (0.86%) of roughly 360,000 compounds were called active. The full list was thinned out, with actives kept by preference. A number with no mark means an inactive call.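 The calls were made as follows: active = at least 50% inhibition at 5 µM, scaled per plate between neutral and stimulator controls; inactive = the rest.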

The nature of this assay: inhibitors of PAF-induced NF-kB signaling, primary screen, cell-based, GFP fluorescence, uHTS (AID 588850).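 Also: PAF is a Pseudomonas aeruginosa culture filtrate used as stimulus; plate controls were PAF-stimulated DMSO wells for no effect and unstimulated DMSO wells for full effect.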 To be noted: KKLEB NF-kB-GFP reporter, GFP fluorescence overnight, at 5 µM, active compounds read high.
As to `CN=C(NC#N)NCCSCc1nc[nH]c1C`, the inhibition (as a rule, the change of the read-out against control, counted positive when it falls) was -4.5%.
To `CCS(=O)(=O)c1ccc(C(=O)NC)c(Cl)c1Cl` belongs 4.1%; to `Cc1ccccc1C(=O)Nc1cccc(-c2nnc(SCC(=O)O)n2C)c1`, 0.8%; to `Cc1ccc(NC(=O)[C@H](Cc2ccccc2)NC(=O)CC[C@H]2O[C@@H](n3ccc(=O)[nH]c3=O)[C@H](O)[C@@H]2O)cc1C`, -33.7%.
To `CCCCN(C)c1ccc([N+](=O)[O-])cc1` belongs -12.3%; to `Cc1ccccc1C(CC(=O)c1cccs1)C(C#N)C#N` (configuration not stated), 83.8% (active).
To `COCCCNC(=S)N1CCN(c2nc(-c3cccc(OC)c3)cs2)CC1` belongs -8.2%; to `O=c1[nH]c2ccccc2n1C1CCN(CCOc2ccccc2)CC1`, -0.9%.
With `Cn1cc(C2OC(=O)c3ccccc32)c2ccccc21` (configuration not stated), the inhibition is 41.4%.
Consider `CN(C)S(=O)(=O)N1CCN(c2ccc([N+](=O)[O-])cc2)CC1`, for which the inhibition was 8.2%.
With `CN(C)c1ccnc2sc3c(=O)n(Cc4ccccc4)cnc3c12`, the inhibition was 80.2% (active).
`C=CCNC(=S)NNc1ncnc2sc3c(c12)CC(C)(C)OC3`: the inhibition was -2%.
Next, `Cc1ccccc1-c1ccc2c(c1)O[C@@H](CN(C)Cc1ccc(C(=O)O)cc1)[C@@H](C)CN([C@H](C)CO)S2(=O)=O`: 44.9%; `CC(=O)OC(C)C[N+](C)(C)C` (configuration not stated): 80.7% (active).
Next, `Oc1cccc2ccc(/C=C/c3ccc(Br)s3)nc12`: 82.5% (active); `CC1(C)O[C@@H]2[C@H](O1)[C@@H](CO)O[C@H]2n1c(N2CCCCC2)nc2c(N)ncnc21`: 7.1%.
Take `S=c1[nH]c2ccccc2c2ccccc12`: the inhibition is -8.9%.
For `CC(C)c1nc(SCC(=O)NC(=O)NC(C)(C)C)n[nH]1`, the inhibition is -0.6%.
Turning to `CC[C@]1(O)C[C@@H]2CN(CCc3c([nH]c4ccccc34)[C@@](C(=O)OC)(c3cc4c(cc3OC)N(C)[C@H]3[C@@](O)(C(=O)OC)[C@H](OC(C)=O)[C@]5(CC)C=CCN6CC[C@]43[C@@H]65)C2)C1`, the inhibition was 57.6% (active).
To `O=C(NNc1ccccc1Cl)C(O)(c1cccc(C(F)(F)F)c1)c1cccc(C(F)(F)F)c1` belongs 55.6% (active); to `Cc1nnc(NC(=O)Cn2c(=O)sc3ccccc32)s1`, -6.1%.
Turning to `CC(C)C(C)(C#N)NC(=O)CSc1nc2scc(-c3ccccc3)c2c(=O)[nH]1` (configuration not stated), the inhibition was 9%.
Next, `COc1ccc(/C=C(\C#N)C(=O)NCCCn2ccnc2)cc1`: 10.2%; `O=C(NNC(=O)c1ccccc1O)c1ccccc1O`: 61.7% (active); `Cc1ccc(S(=O)(=O)N2CCCC2CO)cc1` (configuration not stated): -11%.
Next, `Cc1nc2sccn2c(=O)c1S(=O)(=O)NCCc1ccccc1`: -12.2%.
`CN(C)S(=O)(=O)c1ccc(N2CCCC2)c(C(=O)Nc2ccc(Br)cc2F)c1`: the inhibition is 21.3%.
For `CN(C(=O)CC1C(=O)NCCN1Cc1ccc2ccccc2c1)C1CCOCC1` (configuration not stated), the inhibition was 15.4%.
Regarding `C=CCn1c(C2CC(=O)N(c3ccc(C)cc3)C2)nc2ccccc21` (configuration not stated), the inhibition was -16.5%.
Next, `COc1ccccc1CC(NC(C)=O)C(=O)NC1CCN(C(=O)Nc2ccccc2Cl)CC1` (configuration not stated): 2.1%; `CSc1ccc(CN2CCC2(C)C(=O)Nc2ccc(C)c(O)c2)cc1` (configuration not stated): 0%; `CCOC(=O)C(=Cc1ccccc1OC)C(=O)OCC`: 26.4%.
To `Oc1c(C(c2cccs2)N2CCN(c3ccc(F)cc3)CC2)sc2ncnn12` (configuration not stated) belongs 17.4%; to `Cc1cccc2sc(N(CCCN(C)C)C(=O)CCS(=O)(=O)c3ccccc3)nc12`, 85.7% (active).
To `NS(=O)(=O)c1ccc(N=Cc2ccc(Br)s2)cc1` belongs 2.4%; to `CC(c1ccco1)N(C(=O)COc1ccccc1[N+](=O)[O-])c1ccccn1` (configuration not stated), 8.2%; to `Cn1c(=O)c2c(n(Cc3ccccc3)c1=O)NC(=O)C2CC(=O)N1CCc2ccccc2C1` (configuration not stated), 18%.
Regarding `CCCCCCCCCCCCCCCC(=O)OC/C=C(C)/C=C/C=C(C)/C=C/C1=C(C)CCCC1(C)C`, the inhibition was -16.9%.
Next, `O=C(Nn1c(-c2ccc(Cl)cc2)nc2ccccc2c1=O)c1cccnc1Cl`: 0.4%; `O=[N+]([O-])c1cc(Br)c(O)c(/C=N/Nc2nc3ccccc3s2)c1`: 63.5% (active); `Cc1cc(NCc2cccnc2)no1`: -9.7%.
Next, `COCc1c(C(=O)OCc2c(C)noc2C)oc2ccccc12`: -11.5%; `CC(=O)c1ccc(N2CCN(S(=O)(=O)c3c(C)[nH]c(=O)[nH]c3=O)CC2)cc1`: 13.2%; `CCN(CC)S(=O)(=O)c1ccc2[nH]c(=O)cc(C(=O)N(C)C3CCS(=O)(=O)C3)c2c1` (configuration not stated): -1.3%.
As to `CCNC(=O)C1CCCN(C(=O)c2cc(F)ccc2C)CC1` (configuration not stated), the inhibition was -17.2%.
Next, `O=C(NCc1ccc(F)cc1)c1cc(C2CCCCN2C(=O)c2ccccn2)on1` (configuration not stated): 4.9%; `O=C(COC(=O)Cn1cnc2ccccc2c1=O)NCC12CC3CC(CC(C3)C1)C2`: -1.8%.
To `O=C(NCCCN1CCN(c2ccc(F)cc2)CC1)Nc1ccc([N+](=O)[O-])cc1` belongs -19.1%; to `Cc1cccc(N(C(=O)Cc2cccs2)C(C(=O)NCc2ccco2)c2ccncc2)c1` (configuration not stated), -3.5%.
Next, `O=C(/C(=C/c1cccc(Cl)c1)c1nc2ccccc2[nH]1)c1ccccc1`: 82.3% (active).
Turning to `CN(C)/C=C/c1c(C#N)c(=O)ncn1Cc1ccccc1`, the inhibition was -10.4%.
To `O=C(O)c1ccccc1NC(=O)c1ccccc1-c1ccccc1C(=O)O` belongs 11.9%; to `O=C(Nc1ccccc1)c1ccccc1Br`, -3.5%.
To `COc1ccccc1C(=O)Nc1ccc(Nc2ccccc2)cc1` belongs 6.4%; to `CCc1cc(-c2nnn(CCC3COCCO3)c2CC)ccc1-c1cn(Cc2ccc3ccccc3c2)nn1` (configuration not stated), 19.3%.
Next, `CC(=O)c1ccc(NC(=O)C(C)N(C)CC(=O)Nc2ccccc2Cl)cc1` (configuration not stated): 2.6%.
Turning to `Cc1ccc(SCC(=O)c2cc(C)c(OC(=S)N(C)C)c(C)c2)cc1`, the inhibition was 0%.
To `S=c1[nH]nc2c3c4c(sc3ncn12)CCCC4` belongs -4%; to `Cc1ccc(N(Cc2cc(=O)[nH]c3ccccc23)C(=O)CCl)cc1`, 63.4% (active).
Next, `COCCn1c(C)cc(C(=O)CN2c3cccc4cccc(c34)S2(=O)=O)c1C`: 18.2%.
In the case of `COC(c1ccccc1)(c1ccccc1)C(Oc1nc(C)cc(C)n1)C(=O)O` (configuration not stated), the inhibition is 3.3%.
With `COc1ccc(C(C(=O)NC2CCCCC2)N(C(=O)CCl)c2ccccc2Cl)cc1` (configuration not stated), the inhibition is -13.3%.
To `O=c1nc(N2CCOCC2)nc2n1CCO2` belongs -13%; to `CC(Sc1nncn1C)C(=O)Nc1ccccc1-c1ccccc1` (configuration not stated), -12.2%; to `O=C(Nc1nc(-c2ccncc2)cs1)C1COc2ccccc2O1` (configuration not stated), 53.8% (active).
In the case of `CC1Cn2c(nnc2-c2cccs2)S1` (configuration not stated), the inhibition was 9.9%.
Next, `Cc1ccc2c(c1)N(CC(=O)N1CCCc3ccccc31)C(=O)C(C)O2` (configuration not stated): 7.2%.
With `CCOC(=O)c1c(C)[nH]c(C)c1C(=O)COC(=O)/C=C/c1cccc([N+](=O)[O-])c1`, the inhibition is -19.4%.
Next, `COc1ccc(CNC(=O)/C(C#N)=C/c2cccc(OC)c2OC)cc1`: 59.3% (active).
Next, `CCN(C(=O)c1ccc(Br)cc1)c1ccccc1`: 21.8%.
Next, `CC1(C)Cc2c(sc3nc(SCC(=O)NCc4ccccc4)n(-c4ccccc4)c(=O)c23)CS1`: 4.3%; `COc1cc(OC)cc(C(=O)Nc2ccc(-c3nc4ccccc4o3)c(O)c2)c1`: -44.7%; `Cc1cc(=O)oc2c3c(cc(OCC(=O)NCC(O)c4ccccc4)c12)OC(C)(C)CC3` (configuration not stated): -24.9%.
For `COc1cccc(-c2nn(-c3ccccc3)cc2/C=C(\C#N)C(=O)NCCCn2ccnc2)c1`, the inhibition was -21.2%.
To `COc1cccc(C(=O)Nc2nnc(S(=O)(=O)N3CCOCC3)s2)c1` belongs -7.5%.
To `CCn1c(SCC(=O)Nc2ccccc2F)nc2c(c1=O)SC(C)C2` (configuration not stated) belongs 6.5%; to `O=C(NCC(=O)N1CCN(c2ccccc2F)CC1)c1cccs1`, -14.2%.
To `COC(=O)C1=C(C)NC(=O)/C1=C/c1ccc(CNS(=O)(=O)c2ccc(C)cc2)o1` belongs -6.4%.
Consider `c1csc(-c2nnc(COc3ncnc4sccc34)o2)c1`, for which the inhibition is 18.1%.
Next, `CC(=O)Nc1ccc(S(=O)(=O)NCC2CCC(C(=O)NCCc3ccccc3)CC2)cc1` (configuration not stated): 8.9%; `CCOC(=O)CN1CC23C=CC(O2)C(C(=O)Nc2ccc(F)cc2)C3C1=O` (configuration not stated): -8.9%.
Next, `Cc1ccc(OC(=O)c2cncc(Br)c2)c(C)c1`: 1.1%.
To `Cc1c(C)c2ccc(OCC(=O)N3CCN(c4cccc(Cl)c4)CC3)cc2oc1=O` belongs 63.5% (active); to `NS(=O)(=O)c1cc2c(cc1Cl)NC(C(Cl)Cl)NS2(=O)=O` (configuration not stated), 22%; to `COc1ccc2[nH]c(=O)c(CN(Cc3cccnc3)S(=O)(=O)c3ccccc3F)cc2c1`, 82.1% (active).
With `CC(C)(C)C1CCC(C(=O)NCC(c2cccs2)N2CCOCC2)CC1` (configuration not stated), the inhibition is 21.5%.
Next, `Cc1ccc(Cn2c(C)c(C(=O)NCc3ccccc3C(F)(F)F)sc2=O)cc1`: -26.2%.
